Screening data (PubChem)
Compounds with a hit are over-represented: about 4.5% of the library has one in this group of screens.
Rce1 inhib: yeast Rce1p protease inhibitors, primary screen, biochemical, fluorescence, cell-free homogeneous. CAAX prenyl protease 2 (Saccharomyces cerevisiae (strain ATCC 204508 / S288c)), Q03530. yeast membranes, quenched prenylated peptide cleavage fluorescence. calls only. actives 0.27% (n = 290,000). AID 2563, 2010;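 active = fall in fluorescence gain of 50% or more versus controls, with final raw signal at or below 3038400; inconclusive = same 50% fall but final raw signal above 3038400; inactive = fall in fluorescence gain under 50%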
Target sequence (Q03530 whole entry, looked up): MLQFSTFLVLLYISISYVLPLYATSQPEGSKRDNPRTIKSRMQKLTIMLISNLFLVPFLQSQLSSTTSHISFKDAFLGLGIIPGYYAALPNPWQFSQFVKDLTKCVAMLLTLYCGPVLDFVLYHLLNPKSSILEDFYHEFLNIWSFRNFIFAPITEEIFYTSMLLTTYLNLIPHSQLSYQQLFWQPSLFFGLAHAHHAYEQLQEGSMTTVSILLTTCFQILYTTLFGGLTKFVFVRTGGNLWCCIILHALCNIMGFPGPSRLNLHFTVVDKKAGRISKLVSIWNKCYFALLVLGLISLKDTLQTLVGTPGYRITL
ALR inh: inhibitors of human ALR sulfhydryl oxidase, primary screen, biochemical, H2O2 detection, HRP-luminol luminescence, single point | actives 3.8% (n = 290,000) | inhibition, % (concentration not given with the values) | FAD-linked sulfhydryl oxidase ALR (Homo sapiens), P55789 | purified ALR, DTT oxidation;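 active = mean replicate inhibition above about 79%, with every replicate also reaching it, limit read from the data; inconclusive = only one of the two criteria met; inactive = mean below limit and not every replicate reaching it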
Target sequence (P55789 whole entry, looked up): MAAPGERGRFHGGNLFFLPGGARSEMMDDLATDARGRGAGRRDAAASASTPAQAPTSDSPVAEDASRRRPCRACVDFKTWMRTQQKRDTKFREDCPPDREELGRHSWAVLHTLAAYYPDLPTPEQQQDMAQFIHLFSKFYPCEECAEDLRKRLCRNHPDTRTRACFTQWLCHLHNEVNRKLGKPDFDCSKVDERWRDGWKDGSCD
HDAC3 inh: HDAC3 deacetylase inhibitors, primary screen, biochemical, fluorescence, cell-free homogeneous. actives 0.15% (n = 320,000). AID 2718, 2010. Histone deacetylase 3 (Homo sapiens), O15379. recombinant HDAC3, fluorogenic peptide/trypsin coupled. inhibition, % at 8.3 µM; in the data active = inhibition above about 26%, passing the limit was not always enough; inconclusive = no clear call, values can overlap the other calls
Rtt109 HAT inh: inhibitors of C. albicans Rtt109/Vps75 HAT, primary screen, biochemical, ThioGlo CoA-SH fluorescence, plate reader. Histone acetyltransferase RTT109 (Candida albicans (strain SC5314 / ATCC MYA-2876)), …. purified Rtt109/Vps75, 4 h. inhibition, % at 34.9 µM. actives 0.16% (n = 330,000);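 active = inhibition of at least 50% in every replicate; inconclusive = best replicate reaches 50% inhibition but some replicates fall short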
GRK2 aptamer HTS: compounds blocking aptamer binding on GRK2 – biochemical, human GRK2, bead flow cytometry, HTS, primary screen; Beta-adrenergic receptor kinase 1 (Homo sapiens), P25098; FAM-aptamer displacement from GRK2; inhibition of aptamer binding, % at 10 µM; actives 0.59% (n = 330,000); AID 488847, 2010;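 active = inhibition of aptamer binding above 40%, roughly 3 SD of noise, on plates passing a quality check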;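 also: median bead fluorescence of bound FAM aptamer so fluorescent compounds give negative values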
Efflux pump mplx: inhibitors of Candida efflux pumps in yeast, primary screen, S. cerevisiae, Nile Red, multiplex | S. cerevisiae Candida pump triplex | inhibition, % at 10 µM | actives 0.44% (n = 330,000);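 active = plate passing quality check with inhibition over a set limit, or well fluorescence over plate mean plus 4 SD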;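 also: Nile Red retained in pooled yeast measured as flow cytometry median fluorescence; higher means more Nile Red kept so more efflux inhibition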
Of the large screens only hits and unclear results are named; the others gave an inactive call.

O=Cc1ccc(-c2nc3ccccc3s2)o1	none (no result: Rtt109 HAT inh)
Clc1ccccc1Cn1nc(-c2ccccc2)nc1-c1ccccc1	none
COc1cc(-c2noc(C)c2C(=O)NCCCN2CCCC2=O)cc(OC)c1OC	none (no result: Rce1 inhib)
CCCNC(=O)C1CCC(CNS(=O)(=O)c2ccc3c(c2)N(C(C)=O)CCO3)CC1 (stereo not drawn)	none
O=C(CCNS(=O)(=O)c1ccc2[nH]c(=O)oc2c1)NCc1ccccc1	Rce1 inhib active
O=C(/C=C/c1ccc(S(=O)(=O)N2CCOCC2)cc1)NC(CO)C(O)c1ccc([N+](=O)[O-])cc1 (stereo not drawn)	none (no result: Rce1 inhib)
CN(C)S(=O)(=O)c1ccc(C(=O)N2CCN=C2SCc2ccccc2)cc1	none
Oc1ccccc1CNc1ccc2c(c1)OCCO2	ALR inh 99.1
O=C(Cc1ccc(N2CCNC2=O)cc1)N1CCCC(Nc2cccc(F)c2)C1 (stereo not drawn)	ALR inh 99
CC[C@H]1C(Nc2ccccc2)C[C@@H]2CCN3C(=O)CC[C@H]1[C@H]23 (stereo partly drawn)	none (no result: Rce1 inhib, ALR inh, HDAC3 inh, GRK2 aptamer HTS, Efflux pump mplx)
COc1ccc(NC2CCCN(C(=O)CSc3ccccc3)C2)cc1 (stereo not drawn)	ALR inh 99
O=C(OCc1nnc(-c2cccs2)o1)C1=NN(c2ccccc2)C(=O)CC1	none (no result: Rce1 inhib)
COc1cccc(-c2nc(CSCC(=O)NCC3CCCO3)c(C)o2)c1 (stereo not drawn)	ALR inh 99
CCOC(=O)Cc1cc(=O)n2[nH]cc(-c3ccc(Cl)cc3)c2n1	ALR inh 99
Cc1cc(Cl)c2oc(C(=O)N(C)Cc3ccon3)c(C)c2c1	none
CCC(C)c1ccc(O)c(NC(=S)NC(=O)c2cccnc2)c1 (stereo not drawn)	ALR inh 98
O=C(NNC(=S)NC1CCCCC1)c1sc2ccccc2c1Cl	none
O=C(NCc1ccc(Cl)cc1)C1CCCN(S(=O)(=O)c2cnc[nH]2)C1 (stereo not drawn)	ALR inh 94
COc1ccc(NC(=O)CCNS(=O)(=O)c2ccc3c(c2)CCC(=O)N3)cc1	none
Cc1ccc(C)c(NC(=O)NNC(=O)c2cc3occc3[nH]2)c1	none
Cc1cccc(NCc2nc(-c3ccccc3)no2)c1	ALR inh 91.5
C/C(=N\NC(=O)c1ccc(O)cc1)c1ccc2c(c1)Nc1ccccc1S2	ALR inh 98.7 (no result: Rce1 inhib, Rtt109 HAT inh)
CCN(CC)Cc1cc(Nc2c3ccccc3nc3c4ccccc4n(C)c23)cc(CN(CC)CC)c1O	none (no result: Rce1 inhib, ALR inh, HDAC3 inh, GRK2 aptamer HTS, Efflux pump mplx)
COC(=O)Cc1[nH]n(-c2nc3ccccc3s2)c(=O)c1C(C)=Nc1ccc(C)cc1	ALR inh 98.3 (no result: Rtt109 HAT inh)
COc1ccc(-c2nc(CN3CCCC(C(=O)NC4CCCC4)C3)c(C)o2)cc1 (stereo not drawn)	none (no result: Rce1 inhib)
COc1cccc(-c2noc(Cn3nc(C)c([N+](=O)[O-])c3C)n2)c1	ALR inh 92.4
C=CCNc1oc(/C=C/c2ccccc2)nc1C#N	Rce1 inhib active
COC(=O)[C@H](Cc1ccccc1)NC(=O)NCCc1ccc(OC)cc1	none (no result: ALR inh)
CCN(CC)S(=O)(=O)c1ccc(C(=O)Nc2nnc(CSC)o2)cc1	ALR inh 91.0 (no result: Rce1 inhib)
CCCCc1ccc(NC(=O)CSc2nc(=O)n(CCN(C)C)c3c2CCC3)cc1	ALR inh 98.2
O=C(O)c1cccc(NS(=O)(=O)c2cc(S(=O)(=O)c3ccc(Cl)cc3)ccc2Cl)c1	none
Cc1ccc(Nc2nnc(SCC(=O)c3ccc(Br)s3)s2)c(C)c1	none
COc1ccc(Nc2c3ccccc3nc3ccccc23)cc1	ALR inh 99.6
O=C(CSc1nccc(=O)[nH]1)Nc1ccc(S(=O)(=O)N2CCOCC2)cc1	ALR inh 98.8
COC(=O)c1cccc(-n2sc3ccccc3c2=O)c1	HDAC3 inh 67, Rtt109 HAT inh 130 (no result: Rce1 inhib)
CCOC(=O)c1c(-c2ccccc2)csc1NC(=O)CCN1C(=O)c2ccccc2C1=O	none (no result: ALR inh, HDAC3 inh)
CCCn1cnc2cc(NCc3cccc(OC)c3O)ccc21	ALR inh 85
Cc1cc(C(=O)CN2C(=O)C(=O)N(C3CCCC3)C2=O)c(C)n1CCc1ccc(F)cc1	none (no result: Rce1 inhib, ALR inh, HDAC3 inh)
O=S1(=O)NC(=NC2CCCCCC2)c2ccccc21	ALR inh 89
CN1CCN(NC(=O)c2cc(-c3ccc(Cl)s3)nc3ccccc23)CC1	none (no result: Rce1 inhib)
CCc1ccc(C(C)(O)C(CN2CCOCC2)c2ccccc2)cc1 (stereo not drawn)	none
CCc1nn(C)c(-c2n[nH]c(=S)n2N)c1Cl	ALR inh 91
CCN(CC)Cc1cc2[nH]c3c4ccc(Cl)cc4ncc3c2cc1OC	none (no result: ALR inh, HDAC3 inh, GRK2 aptamer HTS, Efflux pump mplx)
Cc1nnc(SCC(=O)c2ccccc2F)n1Cc1ccccc1	ALR inh 94
Cc1cccc(NC(=O)CC(C)(C)C)c1	none
O=C(NCc1ccco1)C1CC(=O)N(c2ccc(O)cc2)C1 (stereo not drawn)	ALR inh 99
Cn1c(C2CCCCC2)nc2ccccc21	none
COc1c(C(=O)NNC(=O)c2ccccc2Cl)csc1Br	none
OC1Cc2ccccc2C1Nc1cccc(C(F)(F)F)c1 (stereo not drawn)	none (no result: Rce1 inhib, ALR inh, HDAC3 inh, GRK2 aptamer HTS, Efflux pump mplx)
CCOC(=O)CSc1nc2cc(C(=O)N3CCC(C(N)=O)CC3)ccc2c(=O)n1C1CCCCC1	ALR inh 96.8 (no result: Rce1 inhib)
Cc1cccc(C(=O)Oc2csc(=S)n2C(=O)c2cccc(C)c2)c1	none (no result: Rce1 inhib)
O=C1CCCN1CCCNc1ncnc2c1[nH]c1ccc(Cl)cc12	ALR inh 98
CCN(CC)CCCn1c2c(c(SCC(=O)Nc3ccc(C)c(F)c3)nc1=O)CCC2	ALR inh 97.1
O=C(CSc1nncs1)Nc1ccc(N2CCCCC2)cc1	ALR inh 98.4 (no result: Rce1 inhib)
CC(C)c1cc(C(=O)NCCc2ccccc2)no1	none
Nc1cc(=O)[nH]c(SCc2csc(-c3ccccc3)n2)n1	ALR inh 99
C/C(=N/NC(=O)c1ccc(-c2ccccc2)cc1)c1cc(O)cc(O)c1	ALR inh 98.7
Cc1csc(SCC(=O)NC(C)C2CC3CCC2C3)n1 (stereo not drawn)	none
COc1cccc(/C=C2/C(=O)NN(c3ccc(C)c(C)c3)C2=O)c1	ALR inh 99
O=C(CSCc1ccc(Cl)cc1)Nc1ccc(Br)cc1C(=O)O	ALR inh 96.2
CN(CC(=O)Nc1ccc(F)c(F)c1F)C(=O)c1ccc(=O)[nH]c1	none
CC(=O)NS(=O)(=O)c1ccc(NC(=O)c2cc(-c3ccc(C)c(C)c3)nc3ccccc23)cc1	ALR inh 97.4 (no result: Rce1 inhib)
Cc1nn(CC(=O)NC2(C)CCS(=O)(=O)C2)c(C)c1S(=O)(=O)N(C)C (stereo not drawn)	none (no result: Rce1 inhib)
